# In PubChem BioAssay (NCI):
# This is part of a sample that, as a whole, favours compounds with a hit. Of some 83,000 tested, about 20% had one in any assay.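 Method: cells in 96-well plates; compound added at one concentration; 48 h incubation; percent growth measured; values under 10 scored active.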 Values without a mark were called inactive. The source made the active and inactive calls.
# What was measured:
# Assay in all cases: NCI-60 one-dose screen, 48 h (100 = growth as untreated, 0 = no growth, -100 = all killed)
# [1] = system: NCI-H226 lung; conditions: 10 µM
# [2] = system: HOP-62 NSCLC; conditions: 10 µM unless noted
# [3] = system: NCI-H460 lung; conditions: 10 µM unless noted
# [4] = system: HOP-92 NSCLC; conditions: 10 µM unless noted
# [5] = system: NCI-H522 lung; conditions: 10 µM
# [6] = system: A549/ATCC NSCLC; conditions: 10 µM unless noted
# [7] = system: 786-0 renal; conditions: 10 µM unless noted
# [8] = system: COLO 205 colon; conditions: 10 µM unless noted
# [9] = system: DU-145 prostate; conditions: 10 µM unless noted
# [10] = system: K-562 leukemia; conditions: 10 µM unless noted
# [11] = system: MALME-3M melanoma; conditions: 10 µM unless noted
# [12] = system: MDA-MB-231 breast; conditions: 10 µM unless noted
# [13] = system: RXF 393 renal; conditions: 10 µM unless noted
# [14] = system: SF-268 CNS; conditions: 10 µM unless noted
# [15] = system: SF-295 CNS; conditions: 10 µM unless noted
# [16] = system: SF-539 CNS; conditions: 10 µM unless noted
# [17] = system: UACC-257 melanoma; conditions: 10 µM unless noted
# [18] = system: M14 melanoma; conditions: 10 µM unless noted
# [19] = system: NCI-H322M lung; conditions: 10 µM unless noted
Compound,growth [1],growth [2],growth [3],growth [4],growth [5],growth [6],growth [7],growth [8],growth [9],growth [10],growth [11],growth [12],growth [13],growth [14],growth [15],growth [16],growth [17],growth [18],growth [19]
Cc1ccc2c(N/N=C\c3ccco3)cc(C)nc2n1,77.6%,83.3%,34.1%,40.4%,88.6%,46.4%,49.2%,8.81% (active),59.6%,37.2%,90.7%,68.9%,63.7%,77.5%,69.5%,72%,76.5%,34.6%,
O=C1C2CC3C(CC2C(=O)[N]1[Sn]([c]1ccccc1)([c]1ccccc1)[c]1ccccc1)C1(Cl)C(Cl)=C(Cl)C3(Cl)C1(Cl)Cl (stereo not given),-43.5% (active),-92.1% (active),-81.6% (active),-96.1% (active),-94.2% (active),-97.2% (active),-86.2% (active),-86.7% (active),-94.5% (active),-30.8% (active),-91.8% (active),-94.7% (active),-76.1% (active),-88.7% (active),-86.8% (active),-99.9% (active),-99.3% (active),-94% (active),
O=[N+]([O-])c1cc2c(cc1Br)C1C(C3C2C(Cl)(Cl)C(Cl)=C(Cl)C3(Cl)Cl)C(Cl)(Cl)C(Cl)=C(Cl)C1(Cl)Cl (stereo not given),86.7%,92.2%,107%,100%,83.1%,95.7%,89.9%,110%,108%,105%,80.8%,108%,96.9%,102%,95.8%,94.9%,92.9%,90.6%,
Brc1ccc(SCN(CSc2ccc(Br)cc2)Cc2ccccc2)cc1,76.6%,120%,63.1%,59.7%,73%,45.8%,60.8%,108%,96.8%,81.5%,104%,39.8%,89.9%,45.4%,52.3%,49.8%,93.1%,73.7%,
CCCCCCCCCCCCSC1=CC(=O)C=CC1=O,91.5%,82.2%,105%,24.3%,-81.2% (active),92.3%,98.7%,107%,111%,75%,102%,97.2%,78%,44.6%,51.8%,27.7%,73.2%,89.5%,
COc1ccc(OC)c2ncccc12,95.8%,90.2%,108%,72.2%,84%,108%,102%,106%,112%,96%,89.7%,109%,107%,102%,95%,102%,110%,93.5%,
Cc1nc2cc(Nc3nc(Nc4ccc(F)cc4)nc(N4CCN(C)CC4)n3)ccc2n1Cc1ccccc1,65%,58.2%,3.42% (active),2.5% (active),-55.1% (active),7.21% (active),-83.1% (active),-55.5% (active),16.7%,0.387% (active),-83.4% (active),-73.3% (active),-82.7% (active),14.6%,-62.5% (active),-95.9% (active),-83.7% (active),-73% (active),
CC(=O)OCC1O[C@@H]([S-])C(OC(C)=O)[C@H](OC(C)=O)[C@@H]1OC(C)=O.[Au+].c1ccc(CN2[CH-]N(Cc3ccccc3)C(c3ccccc3)=C2c2ccccc2)cc1,,,,,,,,,,,,,,,31.1%,,,,
N#CCCN1CCN(CCC#N)C1=S,112%,108%,103%,,,97.4%,105%,,110%,109%,,99.6%,124%,99.4%,93.3%,101%,99.8%,96.6%,
COc1ncc(F)c(OC)n1,101%,94.3%,108%,87%,97.5%,99.8%,102%,,110%,100%,103%,115%,105%,104%,97.7%,107%,101%,102%,
Cc1cc(Cl)c2c(Cl)ccc(Cl)c2n1,110%,102%,111%,93.7%,83%,95.4%,101%,,112%,97.6%,105%,119%,118%,99.1%,96.9%,97.5%,102%,101%,
O=C(O)CCN1CCN(c2cccc(Cl)c2)CC1,104%,97%,106%,110%,127%,95.9%,104%,,118%,99.8%,107%,116%,105%,117%,87.4%,89.1%,94.6%,109%,
Cn1c2c(cc(S(=O)(=O)c3ccccc3)c1=O)CCc1c-2cnn1-c1cccc(Cl)c1,84.6%,94.7%,101%,44.8%,-81.2% (active),85.6%,92.1%,97.9%,135%,73.3%,87.4%,98.3%,93.4%,106%,80.3%,83.1%,79.7%,98%,
O=C(Nc1ccc(F)cc1)c1ccc(C(=O)Nc2ccc(F)cc2)cc1,99.5%,98.2%,105%,105%,111%,98.9%,98.8%,,112%,98.7%,101%,102%,105%,107%,91.1%,89.9%,101%,105%,
C(=C\c1ccccc1)/CN1CCN(C(c2ccccc2)c2ccccc2)CC1,86.3%,99.6%,96.5%,62.5%,93.5%,88.7%,95.3%,101%,109%,79.2%,106%,91.5%,81%,98.5%,,90.7%,92.1%,99.1%,
CSc1nnc(-c2sc3nnc(-c4ccccc4)c(-c4ccccc4)c3c2O)o1,87.7%,71.1%,56.7%,,96.6%,80.5%,88.7%,110%,84.7%,,,90.4%,82.6%,80.6%,40.8%,84.6%,91.6%,73%,
COc1ccc(-c2[nH]ncc2Nc2cc(OC)c(OC)c(OC)c2)cc1,,51.7%,14.1%,65.8%,12.7%,61.2%,44.1%,-11.9% (active),46.5%,57.2%,44.1%,53.3%,20.5%,53.1%,13%,1.83% (active),66.5%,31.1%,48.7%
Cc1nc2cc(Nc3nc(Nc4ccc(F)cc4)nc(-c4cccs4)n3)ccc2n1Cc1ccccc1,65%,92.3%,39.6%,22%,53.5%,43.1%,37.5%,56.8%,75.2%,43.1%,77.6%,69.1%,25.9%,63.7%,51.9%,59.9%,57.5%,53.1%,
